In all, about 1,500 compounds went through this assay and about 890 (59%) were called active.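 The calls were made as follows: active = inhibition of the choline-evoked signal at any tested dose together with a fitted dose-response curve; inactive = no inhibition at any dose or no curve.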 The set was probably picked from earlier hits. These entries were drawn from the full list. Potency and affinity values are given separately.
The compounds below were run against High affinity choline transporter 1 (Homo sapiens) (UniProt Q9GZV3) (assay: human choline transporter blockers, potency – cell-based, 5-point CRC, membrane potential dye, dose response (AID 504840;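 also: 0% = buffer-only response and 100% = EC90 choline response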)). Details: HEK293-CHT, choline-induced depolarization, CHT with LV-to-AA double alanine mutation; series mostly up to 37 µM; inhibition: at the top concentration.
Chain of High affinity choline transporter 1 (Homo sapiens) (Q9GZV3 whole entry, looked up): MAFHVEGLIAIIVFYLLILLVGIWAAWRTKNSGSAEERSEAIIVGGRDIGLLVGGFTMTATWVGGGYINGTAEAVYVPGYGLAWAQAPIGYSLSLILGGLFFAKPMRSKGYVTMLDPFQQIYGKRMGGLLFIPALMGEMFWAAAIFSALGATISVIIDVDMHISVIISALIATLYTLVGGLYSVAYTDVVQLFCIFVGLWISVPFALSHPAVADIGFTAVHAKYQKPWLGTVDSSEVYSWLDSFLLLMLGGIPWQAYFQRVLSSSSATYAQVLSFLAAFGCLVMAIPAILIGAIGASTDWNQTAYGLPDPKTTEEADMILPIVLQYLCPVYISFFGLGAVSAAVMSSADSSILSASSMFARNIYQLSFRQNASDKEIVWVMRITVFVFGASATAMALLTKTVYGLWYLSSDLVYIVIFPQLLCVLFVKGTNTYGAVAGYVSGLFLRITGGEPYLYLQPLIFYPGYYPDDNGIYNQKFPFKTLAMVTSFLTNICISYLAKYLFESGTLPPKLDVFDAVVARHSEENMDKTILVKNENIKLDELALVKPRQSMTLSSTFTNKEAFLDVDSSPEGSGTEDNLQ

inhibition, inactive:
Cc1cc(=O)[nH]c(SCC(=O)/C=C2\N(C)c3ccccc3C2(C)C)n1 36.3%, CC(=O)Oc1ccc(C(=O)Nc2ccc(S(=O)(=O)NCC3CCCO3)cc2)cc1 (stereo not drawn) 30.6%, Cn1cnnc1Sc1ccc(C(=O)NCCC(c2ccccc2)c2ccccc2)cc1[N+](=O)[O-] 67%, COc1cc(C(=O)NC(=S)NNC(=O)[C@H]2C[C@@H]2c2ccccc2)cc(OC)c1OC 9.51%, O=C(Nc1ncc([N+](=O)[O-])s1)C1CC(=O)N(c2ccc(F)cc2)C1 (stereo not drawn) 50.3%, Cc1ccc(N2CC(C(=O)Nc3ncc([N+](=O)[O-])s3)CC2=O)cc1 (stereo not drawn) 34.5%, CCCCCC(=O)c1ccc(O)cc1O 43.6%, CCN(CC)CCCNC(=O)c1cn(CC)c2ccc(S(=O)(=O)N(C)C3CCCCC3)cc2c1=O 51.1%, CCCCn1c(SCc2nnc(-c3ccccc3)o2)nc2c1c(=O)n(C)c(=O)n2C 23.6%, Cn1nc(C(=O)NCCCN2CCCCC2)c2c1-c1ccccc1SC2 62.5%, CC1CCCC(C)N1CCCNC(=O)c1ccc2c(c1)NC(=O)c1ccccc1S2 (stereo not drawn) 58.5%, CCCCCCCCCCCCN1[C@@H](CC(=O)O)c2cc(C(F)(F)F)ccc2S1(=O)=O 40%, CN(Cc1ccccc1F)C(=O)CCCNC(=O)c1ccc(Cl)cc1 47%, Cn1c2ccccc2c(=O)c2c(O)cccc21 15.4%, O=C(c1cnn2c(C(F)(F)F)cc(-c3cccs3)nc12)N1CCN(Cc2ccccc2)CC1 36.1%, C#CCNc1c2c(nc3ncnn13)CC(C)CC2 (stereo not drawn) 35.4%, Cc1ccccc1OCCC(=O)OCC(=O)c1c(N)n(CC(C)C)c(=O)n(C)c1=O 69.1%, CC(C)Cn1c(N)c(C(=O)COC(=O)CCNS(=O)(=O)c2ccccc2)c(=O)n(C)c1=O 65%, CCc1c(C)nc2ncnn2c1NCCc1ccc(Cl)cc1 28.3%, O=C(C1CCN(S(=O)(=O)c2ccc3ccccc3c2)CC1)N1CCN(c2ncccn2)CC1 47.8%, CCn1c(N2CCN(S(=O)(=O)c3ccc(OC)cc3)CC2)nc2ccccc21 56.7%, O=C(COc1ccccc1/C=C1\SC(=O)NC1=O)Nc1ccccc1 52.7%, CCN(CC)C(=O)CSc1nc2ccc(NC(=O)CSc3nccn3C)cc2s1 79.5%, Cc1ccc2c(c1)N(S(=O)(=O)c1ccc(CN3C(=O)c4cccnc4C3=O)s1)CCO2 28.7%, O=C(Cn1nc(-c2ccccc2)ccc1=O)NCc1ccc(F)cc1 55.3%, O=[N+]([O-])c1cc(-c2ncccn2)c([N+](=O)[O-])s1 49.9%, Cc1cc(C(=O)CSc2n[nH]c(N)n2)c(C)n1-c1ccc(F)cc1 24.1%, Cn1c(CN2CCCC2)c(C#N)c2ccccc21 30.8%, NS(=O)(=O)c1ccc(CCNCc2cc(Cl)ccc2OCc2ccccc2)cc1 16.5%, Cc1cccc(NC(=O)c2ccccc2O)c1C 38%, Cc1nnc(SC(C)C(=O)Nc2sc3c(c2C#N)CCCC3)[nH]c1=O (stereo not drawn) 23.2%, CCOC(=O)C1CCN(C(=O)CSCc2nc(-c3ccc(OCC)cc3)oc2C)CC1 41.5%, Cc1nc([N+](=O)[O-])c(Br)n1Cc1ccccc1 30.2%
